# Measurements reported in PubChem BioAssay AID920 (The Scripps Research Institute Molecular Screening Center, 2007).
# The campaign covered roughly 200,000 compounds. About 700 (0.35%) were called active. Many of the other results were omitted from the sample, so actives are more common in it than they were. Values without a mark were called inactive.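 Rule for the calls: active = inhibition above a set limit, the mean inhibition across all tested compounds plus 3 SD (cut at about 34% in these data); inactive = the rest.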
# Assay: blockers of IFN-gamma driven STAT1 reporter – cell-based, HTS, luciferase reporter, primary screen (AID 920);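 note: 0% = IFN-gamma with DMSO and 100% = IFN-gamma with 300 µM nifuroxazide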
# Conditions: NIH 3T3 STAT1-luciferase reporter, luminescence, at 5.5 µM, hits give high values
row,Structure (SMILES),inhibition
1,CC1CC(C)CN(C(=O)CSc2ccsc2[N+](=O)[O-])C1 (stereo not drawn),1.9%
2,Fc1ccc2[nH]c3c(N4CCSCC4)ncnc3c2c1,25.6%
3,COc1cc(C)c(Cl)cc1S(=O)(=O)n1ccnc1,7.39%
4,CCc1ccc2c(c1)C(c1ccc([N+](=O)[O-])cc1)=NNC(c1ccccc1)=N2,5.38%
5,CCC(C)NC(=O)c1c(N)n(/N=C/c2cccs2)c2nc3ccccc3nc12 (stereo not drawn),39.4% (active)
6,O=C(CN1C(=O)c2ccccc2S1(=O)=O)N1CCc2ccccc21,61.3% (active)
7,COc1ccc(C2=NN(C(=O)CCC(=O)O)C(c3cccs3)C2)cc1OC (stereo not drawn),3.75%
8,O=C(CC(O)(C(F)(F)F)C(F)(F)F)Nc1ccc(Cl)c(Cl)c1,48.3% (active)
9,COc1cc(SC)ccc1C(=O)Nc1cc(C)ccn1,-2.53%
10,O=C(CSCc1ccccc1)N1CCc2ccccc21,-41.3%
11,Cn1cccc1/C=C1\SC(=S)N(NC(=O)c2ccc(Cl)cc2)C1=O,-4.58%
12,Oc1ccc(-c2nncn2-c2ccccc2)cc1,-0.73%
13,Cc1ccc(C(C[N+](=O)[O-])c2c(C)cc3ccccn23)cc1 (stereo not drawn),10.7%
14,Cc1nc(CN2CCN(C(=O)CCc3nnc(Cc4c[nH]c5ccccc45)o3)CC2)cs1,0.65%
15,C(=N\Nc1ccc2ccccc2n1)/c1ccc2c(c1)OCO2,68.7% (active)
16,CCC1CCCCN1CCCNC(=O)c1cc2c(Cl)nc3ccccc3c2s1 (stereo not drawn),-24.2%
17,C=CCN1C(=O)C(Cc2ccc(OCC)cc2)SC1=Nc1ccc(C(=O)O)cc1 (stereo not drawn),11.1%
18,O=C1CC(c2c(F)cccc2Cl)C(n2cncn2)C(O)=C1C1NCCc2ccccc21 (stereo not drawn),-3.15%
19,Cc1ccc(Oc2ccc(N)cc2)cc1,-19.6%
20,CCc1nnc(NC(=O)CCCSc2nc3ccccc3[nH]2)s1,20.4%
21,CCCCCC(=O)Nc1ccc2oc(-c3ccncc3)nc2c1,-3.9%

row,Structure (SMILES),inhibition
1,Cc1ccc(NC(=S)N2CCN(c3ncccn3)CC2)cc1C,0.8%
2,CN(Cc1cccnc1)C(=O)c1cc(COc2ccc3ncccc3c2)on1,34.3% (active)
3,O=C(CSc1nc2ccc([N+](=O)[O-])cc2[nH]1)c1ccc(Cl)cc1,-9.84%
4,Cn1cccc1-c1nc2ccccc2n1C,-1.19%
5,O=C(CN1CCN(c2ccccn2)CC1)N1CCc2ccccc21,-3.17%
6,Cc1cccc(-n2c(SCC(=O)Nc3cccc(S(=O)(=O)NC4=NCCCCC4)c3)nc3ccccc3c2=O)c1C,-1.66%
7,Nc1ccc(Oc2ccc(Cl)cc2)cc1,-14.9%
8,COc1cc(SC)ccc1C(=O)Nc1nc(C)cs1,93.3% (active)
9,O=C(c1cccc([N+](=O)[O-])c1)N1CCN(C(=O)c2ccco2)CC1,1.07%
10,Cc1ccc(-c2cn3cc([N+](=O)[O-])ccc3n2)cc1,-37.1%
11,C=CCn1c(C)cc(C2=NNC(=NCC)SC2)c1C,94.7% (active)
12,O=c1cnnc(Nc2ccccc2F)[nH]1,-3.73%
13,Cc1cc(C(=O)Cn2cnc3cc([N+](=O)[O-])ccc3c2=O)c(C)n1CC1CCCO1 (stereo not drawn),-2.94%
14,COc1ccc(-c2csc(Nc3ccccn3)n2)cc1,-12.9%
15,Brc1ccc2nc(N3CCCC3)sc2c1,-39.3%
16,O=C(C1CCN(C2CCN(Cc3ccc4cc(F)ccc4n3)CC2)CC1)N1CCCC1,2.2%
17,CC1CC(C)(C)NC(=S)N1CCC(=O)N1CCN(Cc2ccccc2)CC1 (stereo not drawn),-1.54%
18,CCOc1ccc(OCc2cccc(C(=O)N(CC)CC)c2)cc1,61% (active)
19,Cc1cccc(NC(=O)c2ccc3ccccc3n2)n1,-31.6%
20,C=CCn1c(CCc2ccc(OC(C)C)cc2)n[nH]c1=S,-6.91%
21,Cc1ccc(CN2C(=O)N/C(=C/c3cc(C)n(-c4ccccn4)c3C)C2=O)cc1,-13.2%

row,Structure (SMILES),inhibition
1,COc1ccc2nc(Nc3nc4cc5c(cc4s3)OCCO5)sc2c1,-15.9%
2,COc1ccc2c(CC(=O)OCC(=O)Nc3ccccc3[N+](=O)[O-])coc2c1,0.3%
3,CCOC(=O)C(C)Sc1nc2ccccc2c(=O)n1CC1CCCCC1 (stereo not drawn),2.46%
4,CCOC(=O)C1(CCOc2ccccc2)CCN(C(=O)c2cncs2)CC1,-0.02%
5,COCCNC(=S)N1CCC(NC(=O)C23CC4CC(CC(C4)C2)C3)CC1,-0.94%
6,O=C(O)CSc1nnc(-c2ccc3c(c2)OCO3)n1-c1ccccc1,-5.92%
7,O=C(O)c1ccc(N/N=C/c2cn(-c3ccccc3)nc2-c2cccs2)cc1,-5.55%
8,Cc1ccc(-c2cn3cc(C)ccc3n2)cc1,94.3% (active)
9,O=C(CCl)N(Cc1cccc([N+](=O)[O-])c1)c1cccc(Cl)c1,60.4% (active)
10,CCOC(=O)C1CCN(c2ncnc3c2oc2ccc(Br)cc23)CC1,-3.28%
11,OCCC1CN(Cc2cccc(O)c2)CCN1CCc1ccccc1 (stereo not drawn),8.18%
12,O=C(O)c1cccc(NC(=S)N/N=C/c2c[nH]c3ccccc23)c1,58% (active)
13,CN1c2ccccc2-c2nc3ccccc3n2C1c1ccco1 (stereo not drawn),-3.93%
14,CCN(CC)S(=O)(=O)c1ccc(NC(=O)c2cccnc2Cl)c(NC(=O)c2cccnc2Cl)c1,10.8%
15,COC(=O)C1=C(C)N(C(C)c2ccccc2)C(=O)/C1=C\c1ccco1 (stereo not drawn),6.65%
16,COc1ccc(C(=O)Nc2ccccc2C(=O)N/N=C/c2ccc(O)c(OC)c2)cc1,99.9% (active)
17,Cc1ccc2[nH]cc(CCNC(=O)c3ccc([N+](=O)[O-])cc3)c2c1,-1.14%
18,CCc1cc(CNC(=O)CC2C(=O)NCCN2CC2CCCCC2)on1 (stereo not drawn),6.89%
19,Cc1ccc(N(C(=O)Cc2cccs2)C2C=CS(=O)(=O)C2)cc1Cl (stereo not drawn),0.68%
20,COc1cccc(-c2nc3cc(C)ccc3o2)c1,-6.24%
21,O=C(CC1SC(=Nc2ccccc2F)N(CCN2CCOCC2)C1=O)Nc1ccc(F)cc1F (stereo not drawn),2.14%

row,Structure (SMILES),inhibition
1,COCCn1c(C)cc(C2=NNC(=Nc3ccc(F)cc3)SC2)c1C,-36.4%
2,COc1ccc([C@H]2[C@H](C(C)=O)N3N=Cc4ccccc4C3C23C(=O)OC(C)(C)OC3=O)cc1 (stereo partly drawn),-13.7%
3,O=C(NC(Nc1nc2ccc([N+](=O)[O-])cc2s1)(C(F)(F)F)C(F)(F)F)c1ccccc1,60.6% (active)
4,NC(N)=NCCCc1cn(CC(=O)N2CCNCC2)nn1,3.04%
5,Fc1ccc2[nH]c3c(N4CCN(Cc5ccc6c(c5)OCO6)CC4)ncnc3c2c1,45.1% (active)
6,CC(=O)c1ccc(-c2nnc(CCC(=O)N(C)Cc3cnc4ccccn34)o2)s1,0.17%
7,C/C(=N/NC(=O)C1COc2ccccc2O1)c1ccco1 (stereo not drawn),-4.92%
8,O=C1c2ccccc2NC(c2ccccn2)N1NS(=O)(=O)c1ccccc1 (stereo not drawn),-5.92%
9,Cc1ccc(-n2c(SCC(=O)Nc3ncc(Cl)cc3Cl)nc3ccccc32)cc1,12.4%
10,Cc1ccc(CN(C)CC(=O)Nc2cccc([N+](=O)[O-])c2)o1,8.85%
11,O=C(Nc1ccc2c(c1)OCCO2)c1cnccn1,-23.3%
12,O=c1cc(CSc2ccc(Cl)cc2)nc(N2CCOCC2)[nH]1,2.61%
13,Cn1c(N)c(C(=O)COC(=O)/C=C/c2ccc(OC(F)F)cc2)c(=O)n(C)c1=O,5.58%
14,COc1ccc(N2C(=O)CC(SC(C)C)C2=O)cc1 (stereo not drawn),2.11%
15,NS(=O)(=O)c1ccc(N2C(=O)C3C4CC(C(Br)C4Br)C3C2=O)cc1 (stereo not drawn),2.56%
16,CCOC(=O)CN/C=C(\C#N)c1ccc(F)cc1,1.52%
17,CCn1c(/C=N/NC(=O)c2ccc(OC)cc2)nc2ccccc21,1.5%
18,CCOC(=O)C(=CNc1cccc(C)n1)C(=O)OCC,43.5% (active)
19,CCCOc1cc(C)c(S(=O)(=O)n2nnc3ccccc32)cc1C,-0.4%
20,Cc1nn(C)c(C)c1CN(C(=O)CCc1nnc(Cc2c[nH]c3ccccc23)o1)C(C)C,-1.77%
